Test results as given in PubChem BioAssay (Tox21).
Results filed as inconclusive are left out. Activity calls are given as the source filed them. Calls follow the shape of the dose curve; as a rule, active = well fitted inhibition curve with a large enough effect in the repeat runs; inconclusive = weak or mixed curves; inactive = no such curve, though single readings can be large or run the other way.

What follows are compounds tested against Cytochrome P450 3A4 (Homo sapiens) (UniProt P08684) (assay: Cytochrome P450 Family 3 Subfamily A Member 4 (CYP3A4) small molecule antagonists: luciferase reporter qHTS assay (AID 1671201; also: nearly all actives have a fitted effect of over 50% in size)). Conditions: P450-Glo CYP3A4 enzyme, luciferin luminescence, 1 h; series mostly up to 115 µM; activity change, negative = inhibition: at the top concentration.
Cytochrome P450 3A4 (Homo sapiens), sequence (P08684 whole entry, looked up): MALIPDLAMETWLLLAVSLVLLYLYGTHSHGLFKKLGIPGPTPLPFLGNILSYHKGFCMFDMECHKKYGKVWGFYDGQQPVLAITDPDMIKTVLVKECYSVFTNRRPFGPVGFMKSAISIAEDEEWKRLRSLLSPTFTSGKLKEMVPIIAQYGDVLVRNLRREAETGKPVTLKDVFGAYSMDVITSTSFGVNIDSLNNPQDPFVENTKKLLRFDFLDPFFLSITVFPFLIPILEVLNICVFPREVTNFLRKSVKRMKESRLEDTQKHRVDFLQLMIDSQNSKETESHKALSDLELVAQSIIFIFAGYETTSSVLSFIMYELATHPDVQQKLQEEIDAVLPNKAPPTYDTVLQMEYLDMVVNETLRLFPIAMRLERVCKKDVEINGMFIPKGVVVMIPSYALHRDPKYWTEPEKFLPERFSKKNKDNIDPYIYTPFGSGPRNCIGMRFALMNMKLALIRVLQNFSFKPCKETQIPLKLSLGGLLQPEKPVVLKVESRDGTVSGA
From the text: National Center for Advancing Translational Sciences [NCATS]
U.S. Environmental Protection Agency [EPA]
National Institutes of Environmental Health Sciences [NIEHS]
National Toxicology Program [NTP]
U.S. Food and Drug Administration [FDA]
Cytochrome P450 (CYP) enzymes are membrane-bound hemeproteins that play a key role in metabolism of drugs and xenobiotics. Evaluation of the effect of chemicals on CYP isozymes is useful to minimize the adverse drug reactions and toxicities in drug development process. Tox21 chemicals were tested for their effect on CYP enzyme activities by using P450-Glo (TM) screening systems (Promega Corporation, Madison, WI). These systems provide a luminescent method containing proluciferin substrates and are converted to luciferin products by CYP isozymes. The luciferin products formed are detected with a luciferin detection reagent, and the amount of light produced is proportional to CYP activity. P450-Glo (TM) CYP3A4 screening system (Catalog. No. V9910) was used to detect the compounds that interfere in CYP3A4 activity. The positive control compound used for CYP3A4 assay is ketoconazole (Sigma-Aldrich, St. Louis, MO).
Tox21 Assay Protocol Summary:
Two ul of enzyme-substrate mix was dispensed into medium binding white/solid 1536-well plates (Greiner Bio-One North America Inc., Monroe, NC) using a BioRaptr Flying Reagent Dispenser (FRD, Beckman Coulter, Brea, CA). Compounds dissolved in DMSO and positive control (ketoconazole) were transferred to the assay plates at 23 nl using a Pintool station (Wako, San Diego, CA). The assay plates were incubated at room temperature for 10 min. Then 2 ul of NADPH regeneration solution was added to each well of the assay plates using an FRD and incubated at room temperature for 1 h. The reaction was stopped by adding 4 ul of detection reagent using an FRD and after 20 min incubation at room temperature the luminescence signal was measured using a ViewLux plate reader (Perkin Elmer, Shelton, CT). Data were expressed as relative luminescence units.
% is scaled to controls: 0 for no effect and ±100 for the full control effect; potency is read from the fitted curve at half-maximal effect.

| Structure (SMILES) | activity change, negative = inhibition | Potency |
| --- | --- | --- |
| CC(=O)NC(=O)c1ccccc1O | 0.432% [at 52.9 µM] (inactive) |  |
| CCC(=O)OCc1ccccc1 | 4.93% (inactive) |  |
| CC1=CC(=O)[C@H]2C[C@@H]1C2(C)C | 7.91% (inactive) |  |
| CC(CC=O)CC(C)(C)C (stereo not given) | -17% (inactive) |  |
| CC1=NN(c2cc(S(=O)(=O)O)ccc2Cl)C(=O)C1N=Nc1ccccc1 (stereo not given) | 1.44% (inactive) |  |
| CCC1C(=O)OCC1Cc1cncn1C (stereo not given) |  | 11 µM (active) |
| CCC(C(=O)NC(=O)NC(C)=O)c1ccccc1 (stereo not given) | 5.96% [at 52.9 µM] (inactive) |  |
| CN(C)C(=O)Oc1ccc[n+](C)c1 | 2.39% [at 52.9 µM] (inactive) |  |
| CC1=CCC(O)(C(C)C)CC1 (stereo not given) | -22.9% (inactive) |  |
| CC(C)C(=O)OC(=O)C(C)C | 4.47% (inactive) |  |
| CO[C@@]1(NC(=O)C(C(=O)O)c2ccc(O)cc2)C(=O)N2C(C(=O)O)=C(CSc3nnnn3C)CO[C@@H]21 (stereo not given in full) | -0.299% [at 52.9 µM] (inactive) |  |
| CC(=O)c1ccccc1[N+](=O)[O-] | 26.4% (inactive) |  |
| CN1[C@@H]2CC[C@H]1CC(OC(=O)C(O)c1ccccc1)C2 (stereo not given in full) | 2.28% [at 52.9 µM] (inactive) |  |
| CCN(C=O)CC | -1.34% (inactive) |  |
| CN1CC(=O)N/C1=N/C(=O)Nc1cccc(Cl)c1 | 5.9% [at 52.9 µM] (inactive) |  |
| CC1=NS(=O)(=O)c2cc(Cl)ccc2N1 | 14.8% [at 52.9 µM] (inactive) |  |
| CO[Si](C)(OC)c1ccccc1 |  | 25.2 µM (active) |
| CCCCc1ccc2c(n1)[C@@H](c1ccc(OC)cc1C[C@H](C)C(=O)O)[C@H](C(=O)O)[C@H]2c1ccc2c(c1)OCO2 | 10.3% (inactive) |  |
| CC(N)C12CC3CC(CC(C3)C1)C2 (stereo not given) | -17% [at 52.9 µM] (inactive) |  |
| CC1(C)[C@@H]2CC[C@@]1(C)[C@H](O)C2 | 2.9% (inactive) |  |

| Structure (SMILES) | activity change, negative = inhibition | Potency |
| --- | --- | --- |
| Nc1ccncc1N | 9.69% [at 52.9 µM] (inactive) |  |
| C=CC(=O)OCCCl | 0.74% (inactive) |  |
| C[N+]1(CC2COC(c3ccccc3)(c3ccccc3)O2)CCCCC1 (stereo not given) | -9.22% [at 23.6 µM] (inactive) |  |
| C=C[Si](OC(C)=O)(OC(C)=O)OC(C)=O |  | 39.9 µM (active) |
| Cc1ccccc1N=C(N)N=C(N)N | -16.1% (inactive) |  |
| CC(C)(C)C(=O)c1ccccc1 | 2.3% (inactive) |  |
| CC(=O)N1C[C@H](O)C[C@H]1C(=O)O | 4.29% [at 52.9 µM] (inactive) |  |
| CC(C)(N)C#N | 3.48% (inactive) |  |
| CC(C)(C)c1ccc(-c2ccc(C(C)(C)C)cc2)cc1 | -4.39% (inactive) |  |
| CCCCCC(C)N (stereo not given) | 2.34% [at 52.9 µM] (inactive) |  |
| N[C@H](C(=O)O)[C@@H](O)c1ccc(O)c(O)c1 | -1.66% [at 52.9 µM] (inactive) |  |
| C=COCC1CCC(COC=C)CC1 (stereo not given) | 6.71% (inactive) |  |
| CN1C(C)(C)CC(O)CC1(C)C | 6.72% (inactive) |  |
| CC(C)CC(C)(N)C#N (stereo not given) | 3.5% (inactive) |  |
| COc1c(N2CCNC(C)C2)c(F)cc2c(=O)c(C(=O)O)cn(C3CC3)c12 (stereo not given) | 0.866% [at 52.9 µM] (inactive) |  |
| CC(CO)(CO)[N+](=O)[O-] | 5.41% (inactive) |  |
| O=C(O)CC(C(=O)O)S(=O)(=O)O (stereo not given) | 68.3% (inactive) |  |
| O=C(O)CCCC[P+](c1ccccc1)(c1ccccc1)c1ccccc1 | 9.32% [at 52.9 µM] (inactive) |  |
| COc1cccc(OC)c1C(=O)N[C@@H]1C(=O)N2[C@@H]1SC(C)(C)[C@@H]2C(=O)O | 1.68% [at 52.9 µM] (inactive) |  |
| CC(=O)N[C@H]1[C@H]([C@H](O)[C@H](O)CO)OC(C(=O)O)=C[C@@H]1N=C(N)N | 0.703% [at 52.9 µM] (inactive) |  |
